Data taken from publication PMC7862700, “An all-to-all approach to the identification of sequence-specific readers for epigenetic DNA modifications on cytosine”.

How the values were obtained:
Test in all cases: DAPPL (digital affinity profiling via proximity ligation, sequencing); 10 mM Tris-HCl pH 7.5, 50 mM NaCl, 1 mM DTT, 4% glycerol, room temperature, 30 min; GST-TFs on glutathione beads, 16-mer random dsDNA library, 0.1% formaldehyde crosslink after washing; high values mean tight binding
FEV = target: T1, FEV (Homo sapiens, UniProt Q99581 1-238); details: protein: recombinant; tags: N-terminal GST; dsDNA, one strand shown
T1 sequence: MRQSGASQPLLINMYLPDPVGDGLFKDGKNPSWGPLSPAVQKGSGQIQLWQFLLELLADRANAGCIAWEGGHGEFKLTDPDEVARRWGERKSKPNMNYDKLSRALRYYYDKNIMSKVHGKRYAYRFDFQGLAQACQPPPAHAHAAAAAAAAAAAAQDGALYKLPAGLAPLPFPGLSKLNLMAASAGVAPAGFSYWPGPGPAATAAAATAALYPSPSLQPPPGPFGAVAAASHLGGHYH
Outline: (§1)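 GST fusions of human transcription factors were expressed in yeast and captured with glutathione beads. Once given DNA barcodes and pooled alongside a tag-only sample, they were incubated for 30 min at room temperature with 200 nmole of a random double-stranded 16-mer DNA library in Tris/NaCl/DTT/glycerol buffer, then washed, crosslinked (0.1% formaldehyde), proximity-ligated, PCR-amplified and sequenced on an Illumina NextSeq500. The binding signal of each hexamer is its read frequency for a factor divided by its frequency for the tag-only sample.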

ETV5 = ETV5 (Homo sapiens, UniProt P41161 1-510); details: protein: recombinant; tags: N-terminal GST; dsDNA, one strand shown
Outline: as §1

HSF1 = HSF1 (Homo sapiens, UniProt Q00613 1-529); details: protein: recombinant; tags: N-terminal GST; chain copies: 3; dsDNA, one strand shown
Outline: as §1

SPIC = target: T2, SPIC (Homo sapiens, UniProt Q8N5J4 1-248); details: protein: recombinant; tags: N-terminal GST; dsDNA, one strand shown
T2 sequence: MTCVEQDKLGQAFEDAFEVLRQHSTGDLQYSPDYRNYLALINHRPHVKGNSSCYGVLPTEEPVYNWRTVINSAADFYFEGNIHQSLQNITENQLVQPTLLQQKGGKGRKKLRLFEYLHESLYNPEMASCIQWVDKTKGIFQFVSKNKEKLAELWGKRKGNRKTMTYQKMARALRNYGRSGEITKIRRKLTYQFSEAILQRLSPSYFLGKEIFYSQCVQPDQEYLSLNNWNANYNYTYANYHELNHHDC
Outline: as §1

ELF4 = ELF4 (Homo sapiens, UniProt Q99607 1-663); details: protein: recombinant; tags: N-terminal GST; dsDNA, one strand shown
Outline: as §1

ETV2 = target: T3, ETV2 (Homo sapiens, UniProt O00321 1-342); details: protein: recombinant; tags: N-terminal GST; dsDNA, one strand shown
T3 sequence: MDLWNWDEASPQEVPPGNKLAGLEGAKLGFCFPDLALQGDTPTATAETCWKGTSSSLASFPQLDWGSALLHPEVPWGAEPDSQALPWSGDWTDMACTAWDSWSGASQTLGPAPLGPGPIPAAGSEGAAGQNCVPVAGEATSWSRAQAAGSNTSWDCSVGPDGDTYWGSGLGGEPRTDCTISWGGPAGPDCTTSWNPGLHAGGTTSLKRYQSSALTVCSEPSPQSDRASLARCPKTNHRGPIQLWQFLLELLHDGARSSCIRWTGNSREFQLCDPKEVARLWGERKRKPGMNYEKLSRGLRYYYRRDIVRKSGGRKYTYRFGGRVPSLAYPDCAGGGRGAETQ
Outline: as §1

ELF3 = target: T4, ELF3 (Homo sapiens, UniProt P78545 1-371); details: protein: recombinant; tags: N-terminal GST; dsDNA, one strand shown
T4 sequence: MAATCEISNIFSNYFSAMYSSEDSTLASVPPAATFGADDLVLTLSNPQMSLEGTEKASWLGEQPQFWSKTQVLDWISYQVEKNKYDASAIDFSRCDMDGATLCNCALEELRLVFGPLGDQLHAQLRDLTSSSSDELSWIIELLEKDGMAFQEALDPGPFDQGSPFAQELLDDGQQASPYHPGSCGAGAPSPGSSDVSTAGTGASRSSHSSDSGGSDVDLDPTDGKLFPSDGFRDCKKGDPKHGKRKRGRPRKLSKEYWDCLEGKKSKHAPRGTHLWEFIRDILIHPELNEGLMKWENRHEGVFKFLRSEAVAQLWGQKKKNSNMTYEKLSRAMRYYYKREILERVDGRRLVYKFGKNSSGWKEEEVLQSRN
Outline: as §1

CRX = CRX (Homo sapiens, UniProt O43186 1-299); details: protein: recombinant; tags: N-terminal GST; dsDNA, one strand shown
Outline: as §1

ETV1 = ETV1 (Homo sapiens, UniProt P50549 1-477); details: protein: recombinant; tags: N-terminal GST; dsDNA, one strand shown
Outline: as §1

ERF = target: T5, ERF (Homo sapiens, UniProt P50548 1-548); details: protein: recombinant; tags: N-terminal GST; dsDNA, one strand shown
T5 sequence: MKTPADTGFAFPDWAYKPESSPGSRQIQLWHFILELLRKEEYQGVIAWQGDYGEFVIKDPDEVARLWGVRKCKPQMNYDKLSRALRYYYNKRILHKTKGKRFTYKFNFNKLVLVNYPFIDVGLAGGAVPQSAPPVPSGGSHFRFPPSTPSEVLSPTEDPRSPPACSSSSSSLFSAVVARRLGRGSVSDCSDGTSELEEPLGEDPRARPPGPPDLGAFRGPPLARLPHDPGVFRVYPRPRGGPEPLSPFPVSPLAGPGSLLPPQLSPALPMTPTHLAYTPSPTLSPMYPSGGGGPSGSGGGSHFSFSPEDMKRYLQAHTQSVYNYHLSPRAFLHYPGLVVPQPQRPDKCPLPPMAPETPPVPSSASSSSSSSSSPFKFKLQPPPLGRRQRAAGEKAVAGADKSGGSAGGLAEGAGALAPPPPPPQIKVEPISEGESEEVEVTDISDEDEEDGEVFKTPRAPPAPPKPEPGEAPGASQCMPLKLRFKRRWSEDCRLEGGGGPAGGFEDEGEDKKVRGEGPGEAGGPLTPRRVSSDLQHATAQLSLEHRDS
Outline: as §1

ETV3L = target: T6, ETV3L (Homo sapiens, UniProt Q6ZN32 1-361); details: protein: recombinant; tags: N-terminal GST; dsDNA, one strand shown
T6 sequence: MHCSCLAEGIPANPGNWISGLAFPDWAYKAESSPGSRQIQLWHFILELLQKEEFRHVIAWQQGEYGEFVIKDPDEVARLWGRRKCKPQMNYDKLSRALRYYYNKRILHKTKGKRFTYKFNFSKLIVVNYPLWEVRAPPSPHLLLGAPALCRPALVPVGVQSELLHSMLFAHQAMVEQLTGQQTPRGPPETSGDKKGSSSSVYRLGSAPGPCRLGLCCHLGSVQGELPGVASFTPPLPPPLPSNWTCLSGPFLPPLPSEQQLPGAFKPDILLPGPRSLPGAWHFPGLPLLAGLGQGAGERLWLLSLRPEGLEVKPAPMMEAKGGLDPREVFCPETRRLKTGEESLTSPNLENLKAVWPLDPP
Outline: as §1

ETS2 = target: T7, ETS2 (Homo sapiens, UniProt P15036 1-469); details: protein: recombinant; tags: N-terminal GST; dsDNA, one strand shown
T7 sequence: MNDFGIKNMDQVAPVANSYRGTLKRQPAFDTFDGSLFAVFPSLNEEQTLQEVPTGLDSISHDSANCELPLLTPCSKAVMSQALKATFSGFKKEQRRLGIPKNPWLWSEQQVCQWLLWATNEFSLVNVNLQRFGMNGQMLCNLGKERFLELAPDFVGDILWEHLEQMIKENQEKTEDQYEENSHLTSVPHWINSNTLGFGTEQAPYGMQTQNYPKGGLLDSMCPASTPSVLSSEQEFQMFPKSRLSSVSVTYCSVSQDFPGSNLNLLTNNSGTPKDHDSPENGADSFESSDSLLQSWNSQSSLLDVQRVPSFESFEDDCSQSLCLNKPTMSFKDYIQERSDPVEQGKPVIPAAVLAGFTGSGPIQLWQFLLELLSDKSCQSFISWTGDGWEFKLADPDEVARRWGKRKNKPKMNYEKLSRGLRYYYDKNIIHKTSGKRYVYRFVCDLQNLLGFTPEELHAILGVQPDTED
Outline: as §1

SPDEF = target: T8, SPDEF (Homo sapiens, UniProt O95238 1-335); details: protein: recombinant; tags: N-terminal GST; dsDNA, one strand shown
T8 sequence: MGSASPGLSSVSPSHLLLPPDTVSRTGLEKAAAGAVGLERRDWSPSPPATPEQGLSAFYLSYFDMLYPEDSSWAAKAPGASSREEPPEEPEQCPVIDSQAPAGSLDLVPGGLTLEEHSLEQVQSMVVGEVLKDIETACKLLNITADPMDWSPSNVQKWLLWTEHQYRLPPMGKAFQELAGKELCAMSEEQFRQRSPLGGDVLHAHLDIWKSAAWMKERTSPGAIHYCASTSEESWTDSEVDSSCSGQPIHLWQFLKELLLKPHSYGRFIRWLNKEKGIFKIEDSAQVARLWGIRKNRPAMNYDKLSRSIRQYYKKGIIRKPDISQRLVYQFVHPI
Outline: as §1

ETV7 = target: T9, ETV7 (Homo sapiens, UniProt Q9Y603 1-341); details: protein: recombinant; tags: N-terminal GST; dsDNA, one strand shown
T9 sequence: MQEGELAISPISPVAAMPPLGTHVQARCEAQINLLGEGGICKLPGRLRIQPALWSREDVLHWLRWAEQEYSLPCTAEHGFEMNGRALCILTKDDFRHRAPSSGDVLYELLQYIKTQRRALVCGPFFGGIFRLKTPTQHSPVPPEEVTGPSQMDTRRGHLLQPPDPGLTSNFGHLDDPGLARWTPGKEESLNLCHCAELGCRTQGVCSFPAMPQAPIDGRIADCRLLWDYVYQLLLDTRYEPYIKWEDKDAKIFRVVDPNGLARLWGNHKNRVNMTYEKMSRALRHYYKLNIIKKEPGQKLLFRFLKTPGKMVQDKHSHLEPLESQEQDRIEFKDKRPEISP
Outline: as §1

ELF5 = target: T10, ELF5 (Homo sapiens, UniProt Q9UKW6-2 1-255); details: protein: recombinant; tags: N-terminal GST; dsDNA, one strand shown
T10 sequence: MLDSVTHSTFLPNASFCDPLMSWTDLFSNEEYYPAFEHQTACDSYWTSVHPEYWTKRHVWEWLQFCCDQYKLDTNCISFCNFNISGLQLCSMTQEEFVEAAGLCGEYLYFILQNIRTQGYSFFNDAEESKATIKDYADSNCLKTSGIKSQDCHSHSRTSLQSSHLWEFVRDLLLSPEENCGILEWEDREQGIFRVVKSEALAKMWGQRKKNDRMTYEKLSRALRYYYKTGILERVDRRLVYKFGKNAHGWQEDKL
Outline: as §1

ETV3 = target: T11, ETV3 (Homo sapiens, UniProt P41162-2 1-143); details: protein: recombinant; tags: N-terminal GST; dsDNA, one strand shown
T11 sequence: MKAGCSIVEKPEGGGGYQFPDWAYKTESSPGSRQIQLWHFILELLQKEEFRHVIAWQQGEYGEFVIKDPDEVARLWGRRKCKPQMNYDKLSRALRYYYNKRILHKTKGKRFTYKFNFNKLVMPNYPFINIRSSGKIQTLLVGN
Outline: as §1

ETV6 = ETV6 (Homo sapiens, UniProt P41212 1-452); details: protein: recombinant; tags: N-terminal GST; dsDNA, one strand shown
Outline: as §1

Sequence of ETV1 (P50549 whole entry): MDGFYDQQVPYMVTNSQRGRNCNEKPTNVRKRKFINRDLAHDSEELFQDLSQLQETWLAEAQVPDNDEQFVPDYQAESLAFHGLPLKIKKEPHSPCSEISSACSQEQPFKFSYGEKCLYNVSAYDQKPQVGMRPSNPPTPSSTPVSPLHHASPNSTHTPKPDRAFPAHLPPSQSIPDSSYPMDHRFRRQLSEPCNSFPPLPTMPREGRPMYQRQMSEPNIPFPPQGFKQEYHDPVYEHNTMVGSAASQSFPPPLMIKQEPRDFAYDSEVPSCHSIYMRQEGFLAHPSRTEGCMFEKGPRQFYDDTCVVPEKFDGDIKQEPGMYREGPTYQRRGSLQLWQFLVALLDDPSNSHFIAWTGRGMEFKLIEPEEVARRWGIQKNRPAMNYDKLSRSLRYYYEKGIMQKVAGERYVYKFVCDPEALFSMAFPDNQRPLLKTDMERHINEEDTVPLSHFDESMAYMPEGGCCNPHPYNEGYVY
Sequence of CRX (O43186 whole entry): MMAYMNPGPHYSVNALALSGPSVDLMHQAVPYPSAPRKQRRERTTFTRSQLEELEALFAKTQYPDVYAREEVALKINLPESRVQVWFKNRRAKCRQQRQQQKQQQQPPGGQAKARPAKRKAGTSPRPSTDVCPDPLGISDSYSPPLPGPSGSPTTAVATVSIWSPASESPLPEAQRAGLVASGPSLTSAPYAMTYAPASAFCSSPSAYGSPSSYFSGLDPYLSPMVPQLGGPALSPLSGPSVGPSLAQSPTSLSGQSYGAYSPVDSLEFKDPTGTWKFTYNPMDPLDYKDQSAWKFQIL
Sequence of ELF4 (Q99607 whole entry): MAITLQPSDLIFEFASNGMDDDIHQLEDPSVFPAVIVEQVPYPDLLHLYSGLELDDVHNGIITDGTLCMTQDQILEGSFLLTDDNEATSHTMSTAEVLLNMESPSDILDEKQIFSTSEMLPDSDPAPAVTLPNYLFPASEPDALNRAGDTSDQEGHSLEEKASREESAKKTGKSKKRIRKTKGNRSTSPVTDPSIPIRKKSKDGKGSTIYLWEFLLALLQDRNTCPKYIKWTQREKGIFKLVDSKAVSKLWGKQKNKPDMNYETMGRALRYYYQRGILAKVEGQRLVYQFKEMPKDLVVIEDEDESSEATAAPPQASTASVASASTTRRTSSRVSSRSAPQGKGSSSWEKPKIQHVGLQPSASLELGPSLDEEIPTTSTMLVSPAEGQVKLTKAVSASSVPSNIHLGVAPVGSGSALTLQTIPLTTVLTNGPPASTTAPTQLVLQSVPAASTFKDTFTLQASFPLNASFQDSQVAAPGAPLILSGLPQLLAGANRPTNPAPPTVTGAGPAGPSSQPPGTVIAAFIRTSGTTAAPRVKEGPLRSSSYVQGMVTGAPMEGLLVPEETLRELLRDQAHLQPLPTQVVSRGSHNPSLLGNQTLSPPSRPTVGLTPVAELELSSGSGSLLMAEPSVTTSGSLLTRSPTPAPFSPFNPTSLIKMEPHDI
Sequence of ETV6 (P41212 whole entry): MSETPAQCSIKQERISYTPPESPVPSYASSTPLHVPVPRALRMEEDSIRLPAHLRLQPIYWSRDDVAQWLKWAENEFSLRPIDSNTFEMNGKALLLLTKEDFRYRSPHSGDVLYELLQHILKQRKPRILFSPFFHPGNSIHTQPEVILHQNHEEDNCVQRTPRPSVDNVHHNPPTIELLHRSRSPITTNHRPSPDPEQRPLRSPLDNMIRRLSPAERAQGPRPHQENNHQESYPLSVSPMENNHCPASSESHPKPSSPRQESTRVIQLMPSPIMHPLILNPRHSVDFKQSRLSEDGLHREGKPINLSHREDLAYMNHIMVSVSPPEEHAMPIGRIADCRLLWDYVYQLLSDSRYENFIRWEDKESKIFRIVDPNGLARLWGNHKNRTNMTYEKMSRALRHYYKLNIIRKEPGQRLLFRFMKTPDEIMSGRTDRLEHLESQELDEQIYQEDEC
Sequence of ETV5 (P41161 whole entry): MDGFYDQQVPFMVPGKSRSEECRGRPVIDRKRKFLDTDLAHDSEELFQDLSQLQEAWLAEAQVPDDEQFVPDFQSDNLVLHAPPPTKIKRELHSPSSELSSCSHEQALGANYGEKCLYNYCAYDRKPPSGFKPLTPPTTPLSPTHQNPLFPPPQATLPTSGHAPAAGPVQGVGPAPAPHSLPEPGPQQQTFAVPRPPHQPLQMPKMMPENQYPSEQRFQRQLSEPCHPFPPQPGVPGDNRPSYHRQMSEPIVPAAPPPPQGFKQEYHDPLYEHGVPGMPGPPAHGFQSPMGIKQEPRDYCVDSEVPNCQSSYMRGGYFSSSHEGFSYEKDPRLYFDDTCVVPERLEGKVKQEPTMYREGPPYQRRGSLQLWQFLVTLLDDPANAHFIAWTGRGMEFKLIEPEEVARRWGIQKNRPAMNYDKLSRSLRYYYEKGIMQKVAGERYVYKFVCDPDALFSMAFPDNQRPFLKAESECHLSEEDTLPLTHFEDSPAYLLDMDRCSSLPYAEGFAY
Sequence of HSF1 (Q00613 whole entry): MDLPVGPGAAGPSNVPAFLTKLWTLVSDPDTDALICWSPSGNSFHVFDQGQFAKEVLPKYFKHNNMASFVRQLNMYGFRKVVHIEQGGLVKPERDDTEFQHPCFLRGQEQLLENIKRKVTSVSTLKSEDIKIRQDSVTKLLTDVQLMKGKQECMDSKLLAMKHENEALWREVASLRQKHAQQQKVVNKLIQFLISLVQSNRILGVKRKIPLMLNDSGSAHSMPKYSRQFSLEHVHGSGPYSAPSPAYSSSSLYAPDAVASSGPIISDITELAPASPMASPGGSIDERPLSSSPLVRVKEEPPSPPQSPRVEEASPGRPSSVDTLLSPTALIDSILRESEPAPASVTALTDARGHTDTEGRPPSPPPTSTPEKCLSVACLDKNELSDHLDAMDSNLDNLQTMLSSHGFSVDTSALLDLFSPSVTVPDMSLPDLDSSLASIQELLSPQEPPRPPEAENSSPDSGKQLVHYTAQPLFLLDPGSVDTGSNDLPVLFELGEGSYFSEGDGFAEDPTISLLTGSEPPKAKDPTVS

Sequence: TGATTC
- binding signal (FEV): 1.03 fold enrichment (6-mer frequency, TF over GST control)
- binding signal (ETV5): 1.1 fold enrichment (6-mer frequency, TF over GST control)
- binding signal (HSF1): 1.18 fold enrichment (6-mer frequency, TF over GST control)
- binding signal (SPIC): 1.11 fold enrichment (6-mer frequency, TF over GST control)
- binding signal (ELF4): 1.07 fold enrichment (6-mer frequency, TF over GST control)
- binding signal (ETV2): 1.03 fold enrichment (6-mer frequency, TF over GST control)
- binding signal (ELF3): 1.12 fold enrichment (6-mer frequency, TF over GST control)
- binding signal (CRX): 1.12 fold enrichment (6-mer frequency, TF over GST control)
- binding signal (ETV1): 1.18 fold enrichment (6-mer frequency, TF over GST control)
- binding signal (ERF): 1.07 fold enrichment (6-mer frequency, TF over GST control)
- binding signal (ETV3L): 1.09 fold enrichment (6-mer frequency, TF over GST control)
- binding signal (ETS2): 1.06 fold enrichment (6-mer frequency, TF over GST control)
- binding signal (SPDEF): 1.04 fold enrichment (6-mer frequency, TF over GST control)
- binding signal (ETV7): 1.13 fold enrichment (6-mer frequency, TF over GST control)
- binding signal (ELF5): 1.03 fold enrichment (6-mer frequency, TF over GST control)
- binding signal (ETV3): 1.15 fold enrichment (6-mer frequency, TF over GST control)
- binding signal (ETV6): 1.06 fold enrichment (6-mer frequency, TF over GST control)
